Inconclusive results are not listed. Activity calls are given as the source filed them. Calls come from the whole dose curve; as a rule, active = well fitted curve in the direction sought with a large enough effect; inconclusive = small, poorly fitted or top-dose-only effect, or another doubt; inactive = no such curve, though single readings can be large; an effect the other way counts as inactive or inconclusive.
What was measured:
[1] = Quantitative High-Throughput drug screen in 47 multiple myeloma cell lines against the NCATS MIPE library collection: KHM11_PLB cell viability assay (AID 1918962); note: nearly all actives have a fitted effect of over 35% in size
In short: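 Viability readout: CellTiter-Glo luminescence following 5 min room-temperature incubation with reagent. Prior exposure: 48 h, 37C, humidified 5% CO2, 500 cells per well.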

[2] = Quantitative High-Throughput drug screen in 47 multiple myeloma cell lines against the NCATS MIPE library collection: JIM1_ECACC cell viability assay (AID 1918964)
In short: (§1)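 We plated 500 myeloma cells per well, pinned in MIPE 4.0 compounds, and incubated for 48 hours at 37C. ATP was then quantified with CellTiter-Glo, with DMSO and media-only wells defining 100% and 0%.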

[3] = Quantitative High-Throughput drug screen in 47 multiple myeloma cell lines against the NCATS MIPE library collection: INA6_PLB cell viability assay (AID 1918965; note: nearly all actives have a fitted effect of over 55% in size)
In short: (§2)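 Approved and investigational drugs from MIPE 4.0 were added by pin tool to 500 cells per well. After 48 hours at 37C, ATP-based CellTiter-Glo luminescence indicated remaining viability.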

[4] = Quantitative High-Throughput drug screen in 47 multiple myeloma cell lines against the NCATS MIPE library collection: JJN3_DSMZ cell viability assay (AID 1918966; note: nearly all actives have a fitted effect of over 50% in size)
In short: as §1

[5] = Quantitative High-Throughput drug screen in 47 multiple myeloma cell lines against the NCATS MIPE library collection: H1112_PLB cell viability assay (AID 1918967; note: nearly all actives have a fitted effect of over 30% in size)
In short: as §1

[6] = Quantitative High-Throughput drug screen in 47 multiple myeloma cell lines against the NCATS MIPE library collection: Karpas25_ECACC cell viability assay (AID 1918968; note: nearly all actives have a fitted effect of over 35% in size)
In short: as §1

[7] = Quantitative High-Throughput drug screen in 47 multiple myeloma cell lines against the NCATS MIPE library collection: KMS27_JCRB cell viability assay (AID 1918970); note: nearly all actives have a fitted effect of over 30% in size
In short: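 Each line is seeded at 500 cells per well and treated with library compounds for 48 hours under 37 °C, 5% CO2. CellTiter-Glo is then added for 5 min at room temperature before median relative luminescence is recorded.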

[8] = Quantitative High-Throughput drug screen in 47 multiple myeloma cell lines against the NCATS MIPE library collection: KMS12PE_JCRB cell viability assay (AID 1918972); note: nearly all actives have a fitted effect of over 30% in size
In short: as §2

[9] = Quantitative High-Throughput drug screen in 47 multiple myeloma cell lines against the NCATS MIPE library collection: KMS20_JCRB cell viability assay (AID 1918973); note: nearly all actives have a fitted effect of over 45% in size
In short: as §1

[10] = Quantitative High-Throughput drug screen in 47 multiple myeloma cell lines against the NCATS MIPE library collection: KMS21BM_JCRB cell viability assay (AID 1918974); details: ATP luminescence, 48 h; viability: at 45.8 µM (top of the series) unless noted
In short: as §1

[11] = Quantitative High-Throughput drug screen in 47 multiple myeloma cell lines against the NCATS MIPE library collection: KMS26_JCRB cell viability assay (AID 1918975); note: nearly all actives have a fitted effect of over 45% in size
In short: (§3)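 Relative luminescence from CellTiter-Glo served as the viability signal, referenced to DMSO-treated (100%) and cell-free medium (0%) controls. Treatment lasted 48 hours at 37C with 500 cells per well.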

[12] = Quantitative High-Throughput drug screen in 47 multiple myeloma cell lines against the NCATS MIPE library collection: MMM1_PLB cell viability assay (AID 1918976); note: nearly all actives have a fitted effect of over 35% in size
In short: (§4)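 MIPE 4.0 approved/investigational drugs; 500 cells/well; 48 h 37 °C humidified 5% CO2; CTG luminescence readout; DMSO = 100%, media = 0% viability.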

[13] = Quantitative High-Throughput drug screen in 47 multiple myeloma cell lines against the NCATS MIPE library collection: MOLP8_DSMZ cell viability assay (AID 1918977); note: nearly all actives have a fitted effect of over 45% in size
In short: as §4

[14] = Quantitative High-Throughput drug screen in 47 multiple myeloma cell lines against the NCATS MIPE library collection: NCIH929_DSMZ cell viability assay (AID 1918978); note: nearly all actives have a fitted effect of over 35% in size
In short: as §4

[15] = Quantitative High-Throughput drug screen in 47 multiple myeloma cell lines against the NCATS MIPE library collection: OCIMY1_PLB cell viability assay (AID 1918979); note: nearly all actives have a fitted effect of over 35% in size
In short: as §4

[16] = Quantitative High-Throughput drug screen in 47 multiple myeloma cell lines against the NCATS MIPE library collection: MM1S_ATCC cell viability assay (AID 1918980); note: nearly all actives have a fitted effect of over 45% in size
In short: as §4

[17] = Quantitative High-Throughput drug screen in 47 multiple myeloma cell lines against the NCATS MIPE library collection: MM1R_ATCC cell viability assay (AID 1918981); note: nearly all actives have a fitted effect of over 35% in size
In short: as §4

[18] = Quantitative High-Throughput drug screen in 47 multiple myeloma cell lines against the NCATS MIPE library collection: KMS12BM_JCRB cell viability assay (AID 1918971); note: nearly all actives have a fitted effect of over 35% in size
In short: as §3

[19] = Quantitative High-Throughput drug screen in 47 multiple myeloma cell lines against the NCATS MIPE library collection: LP1_DSMZ cell viability assay (AID 1918982); note: nearly all actives have a fitted effect of over 35% in size
In short: as §4
Potency is the fitted concentration of half-maximal effect.

NC(=O)Nc1cc(-c2cccc(F)c2)sc1C(=O)N[C@H]1CCCNC1
Potency [1]: 0.0743 µM (active)
Potency [2]: 0.105 µM (active)
Potency [3]: 0.059 µM (active)
Potency [4]: 1.32 µM (active)
Potency [5]: 1.48 µM (active)
Potency [6]: 0.59 µM (active)
Potency [7]: 0.59 µM (active)
Potency [8]: 0.469 µM (active)
Potency [9]: 0.662 µM (active)
Potency [10]: 0.235 µM (active)
Potency [11]: 11.8 µM (active)
Potency [12]: 4.69 µM (active)
Potency [13]: 0.118 µM (active)
Potency [14]: 2.64 µM (active)
Potency [15]: 4.69 µM (active)
Potency [16]: 0.132 µM (active)
Potency [17]: 0.148 µM (active)

N#CCNC(=O)c1ccc(-c2ccnc(Nc3ccc(N4CCOCC4)cc3)n2)cc1
Potency [1]: 4.69 µM (active)
Potency [2]: inactive
Potency [3]: 1.32 µM (active)
Potency [4]: 13.2 µM (active)
Potency [5]: 18.7 µM (active)
Potency [18]: 14.8 µM (active)
Potency [8]: 5.26 µM (active)
Potency [9]: 13.2 µM (active)
Potency [11]: 18.7 µM (active)
Potency [12]: 18.7 µM (active)
Potency [13]: 11.8 µM (active)
Potency [14]: 9.35 µM (active)
Potency [15]: 23.5 µM (active)
Potency [16]: 18.7 µM (active)
Potency [19]: 20.9 µM (active)

C=C1C(=CC=C2CCC[C@]3(C)[C@@H]([C@H](C)C=C[C@H](C)C(C)C)CC[C@@H]23)C[C@@H](O)C[C@@H]1O
Potency [1]: 9.35 µM (active)
Potency [2]: 0.526 µM (active)
Potency [3]: 1.48 µM (active)
Potency [4]: 0.833 µM (active)
Potency [6]: 0.935 µM (active)
Potency [7]: 0.118 µM (active)
Potency [18]: 1.87 µM (active)
Potency [8]: 0.662 µM (active)
Potency [10]: 0.0526 µM (active)
Potency [11]: 2.35 µM (active)
Potency [12]: 5.9 µM (active)
Potency [13]: 7.43 µM (active)
Potency [14]: 0.935 µM (active)
Potency [15]: 18.7 µM (active)
Potency [16]: 0.0833 µM (active)

COc1cc(=C2C=c3ccccc3=N2)[nH]c1=Cc1[nH]c(C)cc1C
Potency [1]: 0.418 µM (active)
Potency [3]: 1.18 µM (active)
Potency [4]: 1.87 µM (active)
Potency [5]: 5.9 µM (active)
Potency [6]: 0.743 µM (active)
Potency [7]: 16.6 µM (active)
Potency [8]: 20.9 µM (active)
Potency [9]: 7.43 µM (active)
Potency [11]: 2.35 µM (active)
Potency [12]: 2.09 µM (active)
Potency [13]: 0.469 µM (active)
Potency [14]: 5.26 µM (active)
Potency [15]: 3.72 µM (active)
Potency [16]: 4.18 µM (active)
Potency [17]: 1.05 µM (active)
Potency [19]: 0.743 µM (active)

Clc1cccc(-c2nnnn2Cc2cccnc2)c1Cl
Potency [1]: inactive
Potency [2]: inactive
Potency [3]: inactive
Potency [8]: inactive
Potency [9]: inactive
Potency [11]: inactive
Potency [13]: inactive
Potency [15]: inactive
Potency [17]: inactive
Potency [19]: inactive

Cc1cnc(Nc2ccc(F)cc2Cl)nc1-c1c[nH]c(C(=O)N[C@H](CO)c2cccc(Cl)c2)c1
Potency [1]: 0.526 µM (active)
Potency [2]: 7.43 µM (active)
Potency [3]: 9.35 µM (active)
Potency [5]: 16.6 µM (active)
Potency [7]: 6.62 µM (active)
Potency [18]: 23.5 µM (active)
Potency [8]: 10.5 µM (active)
Potency [9]: 3.32 µM (active)
Potency [11]: 20.9 µM (active)
Potency [12]: 16.6 µM (active)
Potency [13]: 23.5 µM (active)
Potency [14]: 16.6 µM (active)
Potency [15]: 26.4 µM (active)
Potency [16]: 16.6 µM (active)
Potency [17]: 16.6 µM (active)
Potency [19]: 18.7 µM (active)

C[C@]1(CO)CN(c2cc(C(=O)Nc3ccc4c(c3)-c3c(c(C(N)=O)nn3-c3ccc(F)cc3)CC4)c(Cl)cn2)C[C@@]1(C)CO
Potency [1]: 4.18 µM (active)
Potency [2]: 11.8 µM (active)
Potency [3]: 2.64 µM (active)
Potency [5]: 11.8 µM (active)
Potency [6]: 14.8 µM (active)
Potency [7]: 0.0053 µM (active)
Potency [18]: 16.6 µM (active)
Potency [9]: 5.26 µM (active)
Potency [10]: 5.26 µM (active)
Potency [12]: 14.8 µM (active)
Potency [14]: 9.35 µM (active)
Potency [15]: inactive
Potency [16]: 14.8 µM (active)
Potency [17]: 8.33 µM (active)

CN(C)CCCN=c1c2ccccc2n(C)c2[nH]c(=O)n(C)c(=O)c12
Potency [1]: 5.26 µM (active)
Potency [4]: 16.6 µM (active)
Potency [5]: 16.6 µM (active)
Potency [18]: 4.18 µM (active)
Potency [8]: 5.9 µM (active)
Potency [11]: 26.4 µM (active)
Potency [12]: 16.6 µM (active)
Potency [13]: 6.62 µM (active)
Potency [14]: 11.8 µM (active)
Potency [16]: 3.72 µM (active)
Potency [17]: 18.7 µM (active)

C=CC(=O)Nc1cc2c(Nc3ccc(F)c(Cl)c3)ncnc2cc1OCCCN1CCOCC1
Potency [1]: inactive
Potency [3]: 0.833 µM (active)
Potency [4]: 16.6 µM (active)
Potency [6]: 2.64 µM (active)
Potency [18]: 14.8 µM (active)
Potency [9]: 0.526 µM (active)
Potency [11]: 5.26 µM (active)
Potency [12]: 18.7 µM (active)
Potency [13]: 8.33 µM (active)
Potency [14]: 2.64 µM (active)
Potency [15]: 23.5 µM (active)
Potency [16]: 18.7 µM (active)
Potency [17]: 8.33 µM (active)
Potency [19]: 16.6 µM (active)

COc1c(OCCCN2CCOCC2)ccc2c3n(c(=NC(=O)c4cnc(N)nc4)nc12)CCN3
Potency [1]: 0.575 µM (active)
Potency [2]: 0.0072 µM (active)
Potency [3]: 6.45 µM (active)
Potency [4]: 3.23 µM (active)
Potency [6]: 0.0575 µM (active)
Potency [7]: 0.0457 µM (active)
Potency [18]: 5.75 µM (active)
Potency [8]: 0.0724 µM (active)
Potency [9]: 0.0512 µM (active)
Potency [11]: 0.407 µM (active)
Potency [12]: 0.0512 µM (active)
Potency [13]: 0.0288 µM (active)
Potency [14]: 0.0129 µM (active)
Potency [15]: 0.0204 µM (active)
Potency [16]: 0.0911 µM (active)
Potency [17]: 0.0812 µM (active)

— PubChem BioAssay (NCATS)
